LANA-H2A inh – blockers of LANA interaction with H2A/H2B – biochemical, FP readout, HTS, primary screen | cell-free LANA-H2A/H2B peptide, fluorescence polarization | inhibition, % (test concentration not listed) | hit rate 0.6% among 320,000 | AID 2629, 2010; in the data active = inhibition mostly above about 10%, no sharp cut-off; inactive = mostly below about 6.7%
Target sequence (Q9QR71 whole entry, looked up): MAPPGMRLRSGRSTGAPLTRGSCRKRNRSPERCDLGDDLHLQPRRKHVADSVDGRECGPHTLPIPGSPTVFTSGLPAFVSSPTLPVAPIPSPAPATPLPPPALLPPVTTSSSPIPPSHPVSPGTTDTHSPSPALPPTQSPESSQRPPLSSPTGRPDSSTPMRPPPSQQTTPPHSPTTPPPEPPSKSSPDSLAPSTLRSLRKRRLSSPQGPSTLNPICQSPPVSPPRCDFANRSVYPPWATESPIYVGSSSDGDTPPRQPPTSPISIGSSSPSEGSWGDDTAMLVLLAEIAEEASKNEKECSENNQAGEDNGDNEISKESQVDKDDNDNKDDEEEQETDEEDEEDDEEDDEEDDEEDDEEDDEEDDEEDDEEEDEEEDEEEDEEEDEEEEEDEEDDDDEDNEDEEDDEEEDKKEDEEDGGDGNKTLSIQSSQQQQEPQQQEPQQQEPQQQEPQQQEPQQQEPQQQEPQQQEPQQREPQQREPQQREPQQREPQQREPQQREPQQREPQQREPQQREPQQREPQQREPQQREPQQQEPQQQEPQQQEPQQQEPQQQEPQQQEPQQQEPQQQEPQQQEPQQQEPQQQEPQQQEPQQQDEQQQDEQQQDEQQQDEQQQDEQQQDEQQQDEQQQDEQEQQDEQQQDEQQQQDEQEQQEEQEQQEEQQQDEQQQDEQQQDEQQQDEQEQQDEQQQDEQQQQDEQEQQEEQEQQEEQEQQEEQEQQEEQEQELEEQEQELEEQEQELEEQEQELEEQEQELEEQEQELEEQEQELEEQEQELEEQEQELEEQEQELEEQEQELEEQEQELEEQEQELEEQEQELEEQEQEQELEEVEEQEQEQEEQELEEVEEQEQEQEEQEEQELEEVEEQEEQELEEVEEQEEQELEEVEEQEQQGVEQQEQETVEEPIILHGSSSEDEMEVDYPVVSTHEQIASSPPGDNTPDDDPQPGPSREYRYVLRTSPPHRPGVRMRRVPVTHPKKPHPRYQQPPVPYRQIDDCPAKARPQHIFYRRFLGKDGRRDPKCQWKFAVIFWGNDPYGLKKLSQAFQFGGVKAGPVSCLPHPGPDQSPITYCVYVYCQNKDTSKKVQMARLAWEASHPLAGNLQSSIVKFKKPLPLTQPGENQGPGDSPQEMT
Rtt109 HAT inh – inhibitors of C. albicans Rtt109/Vps75 HAT, primary screen, biochemical, ThioGlo CoA-SH fluorescence, plate reader. Histone acetyltransferase RTT109 (Candida albicans (strain SC5314 / ATCC MYA-2876)), …. purified Rtt109/Vps75, 4 h. inhibition, % at 34.9 µM. hit rate 0.16% among 330,000. AID 540336, 2011;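 active = inhibition of at least 50% in every replicate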
rCAG RNA binder – binders of r(CAG) RNA repeats, primary screen, biochemical, fluorescence; r(CAG) RNA repeat, TO-PRO-1 dye displacement fluorescence; inhibition, % at 3 µM; hit rate 1.3% among 370,000; AID 651821, 2012;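 active = inhibition above the plate cutoff, the mean of all test compounds on that plate plus 3 SD, cut at about 35% in these data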;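 also: 0% = DMSO alone and 100% = 100 µM mitoxantrone as full dye displacement; higher means more dye released from RNA so lower well fluorescence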
ALR H2O2 inh – inhibitors of human ALR sulfhydryl oxidase, primary screen, biochemical, H2O2 detection, HRP-luminol luminescence, single point; AID 485317, 2010; FAD-linked sulfhydryl oxidase ALR (Homo sapiens), P55789; hit rate 3.8% among 290,000; inhibition, % (test concentration not listed); purified ALR, DTT oxidation;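 active = mean replicate inhibition above about 79%, with every replicate also reaching it, limit read from the data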
PRMT1 FP inh – PRMT1 methyltransferase inhibitors, primary screen, biochemical, fluorescence polarization; Protein arginine N-methyltransferase 1 (Homo sapiens), Q99873; recombinant PRMT1, activity-based probe fluorescence polarization; inhibition, % at 2.79 µM; hit rate 1.3% among 370,000;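 active = inhibition above about 21% made by adding two undisclosed values, limit read from the data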
ABHD5-PLIN5 inh – ABHD5-PLIN5 interaction inhibitors, primary screen, cell lysate, split luciferase complementation, luminescence | inhibition, % at 4 µM | hit rate 0.78% among 360,000 | Split G. princeps luciferase complementation, 4 h | Perilipin-5 (Homo sapiens) + 1-acylglycerol-3-phosphate O-acyltransferase ABHD5 (Homo … | AID 602281, 2012;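 active = inhibition above the mean inhibition across every tested compound plus 3 SD, cut at about 22% in these data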;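 also: 0% = DMSO only wells and the 100% control is not disclosed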
PRMT1 confirm – PRMT1 methyltransferase inhibitors, confirmation, biochemical, fluorescence polarization, triplicate; recombinant His-PRMT1, activity-based probe fluorescence polarization; shares compounds with PRMT1 FP inh; AID 687036, 2013; hit rate 42% among 3,300; inhibition, % at 2.79 µM;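 active = mean inhibition across replicates above the hit cutoff derived for the earlier primary screen, cut at about 22% in these data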
Active calls of the source: *; ! = a repeat was not active. Hits are enriched below; roughly 5.9% of the tested compounds scored in any of these assays.

Results for CN1CCC2(CC1)C(C#N)=C(N)NC(S)=C2C#N ?
LANA-H2A inh: -7; Rtt109 HAT inh: -4; rCAG RNA binder: -5; ALR H2O2 inh: -22; PRMT1 FP inh: 31*!; ABHD5-PLIN5 inh: -12; PRMT1 confirm: 19

How did Cc1ccc(NC(=O)CN2C(=O)CN=C(c3ccccc3)c3cc(Cl)ccc32)cc1 do in these assays?
Rtt109 HAT inh: -11; rCAG RNA binder: 4; PRMT1 FP inh: -3; ABHD5-PLIN5 inh: 0

Results for CN1C(=O)C(=Cc2c(OCc3cnc(Cl)s3)ccc3ccccc23)C(=O)N(C)C1=O ?
LANA-H2A inh: -2; Rtt109 HAT inh: 7; rCAG RNA binder: 5; ALR H2O2 inh: 15; PRMT1 FP inh: 44*; ABHD5-PLIN5 inh: 17; PRMT1 confirm: -1

How did CC1=NCCc2c1[nH]c1cc(O)ccc21 do in these assays?
LANA-H2A inh: 142*; Rtt109 HAT inh: inactive; rCAG RNA binder: -79; ALR H2O2 inh: 99*; PRMT1 FP inh: 119*; ABHD5-PLIN5 inh: 5; PRMT1 confirm: 125*

How did Clc1ccc([C@H]2CC3CCC2N3)cn1 (stereo partly drawn) do in these assays?
rCAG RNA binder: 0; PRMT1 FP inh: 9

Results for CCOc1cc(C=O)ccc1O ?
Rtt109 HAT inh: -1; rCAG RNA binder: 0; PRMT1 FP inh: 8; ABHD5-PLIN5 inh: -1

What do the screens show for `COc1ccc2c(c1)CC1(CN2C)C(=O)NC(=O)N(CCc2ccccc2)C1=O` (stereo not drawn)?
LANA-H2A inh: -4; Rtt109 HAT inh: -1; rCAG RNA binder: 10; ALR H2O2 inh: -25; PRMT1 FP inh: 1; ABHD5-PLIN5 inh: -27

Results for Cn1c(O)c(C(c2ccccn2)c2c(O)n(C)c(=S)n(C)c2=O)c(=O)n(C)c1=S ?
LANA-H2A inh: 5; Rtt109 HAT inh: 4; rCAG RNA binder: 6; PRMT1 FP inh: 27*; ABHD5-PLIN5 inh: 8; PRMT1 confirm: 11

What do the screens show for `COc1ccc(/C=C2/C(=O)NC(=O)N(C3CCCCC3)C2=O)cc1CSc1ccccn1`?
LANA-H2A inh: -3; rCAG RNA binder: 12; ALR H2O2 inh: 5; PRMT1 FP inh: 26*; PRMT1 confirm: 6

How did O=C1C(=Cc2ccccc2)N2CCC1CC2 do in these assays?
Rtt109 HAT inh: -4; rCAG RNA binder: 1; PRMT1 FP inh: -6; ABHD5-PLIN5 inh: 17

What do the screens show for `CCc1ccc(N2C(=O)NC(=O)/C(=C/c3cccn3CCOc3ccc(C(C)CC)cc3)C2=O)cc1` (stereo not drawn)?
LANA-H2A inh: 2; Rtt109 HAT inh: -6; rCAG RNA binder: 6; ALR H2O2 inh: -1; PRMT1 FP inh: -3; ABHD5-PLIN5 inh: -3

How did Cc1nn(C2CCOC(C)(C)C2)c2c1C(c1ccc(OC(C)C)cc1)SCC(=O)N2 (stereo not drawn) do in these assays?
LANA-H2A inh: 4; Rtt109 HAT inh: -7; rCAG RNA binder: 0; ALR H2O2 inh: 3; PRMT1 FP inh: 28*; ABHD5-PLIN5 inh: -9; PRMT1 confirm: 41*

What do the screens show for `Cc1ccc2[nH]c3c(c2c1)CN(C(=O)CN1C[C@H]2C[C@@H](C1)c1cccc(=O)n1C2)CC3`?
LANA-H2A inh: -8; Rtt109 HAT inh: -29; rCAG RNA binder: -3; ALR H2O2 inh: 21; PRMT1 FP inh: 50*; ABHD5-PLIN5 inh: 4; PRMT1 confirm: 1

Results for Cc1cc(OCC(=O)NCC(O)c2ccccc2)c2c3c(c(=O)oc2c1)CCCC3 (stereo not drawn) ?
LANA-H2A inh: -1; Rtt109 HAT inh: 0; rCAG RNA binder: 2; ALR H2O2 inh: 0; PRMT1 FP inh: 3; ABHD5-PLIN5 inh: -10

Results for O=c1[nH]c(=S)n(CCC2=CCCCC2)c(O)c1C=NC1CCN(Cc2ccccc2)CC1 ?
LANA-H2A inh: 2; Rtt109 HAT inh: 3; rCAG RNA binder: 3; ALR H2O2 inh: 9; PRMT1 FP inh: 0; ABHD5-PLIN5 inh: 0

Results for S=P(N1CCCCCC1)(N1CC1)N1CC1 ?
Rtt109 HAT inh: 3; rCAG RNA binder: 1; PRMT1 FP inh: 30*; ABHD5-PLIN5 inh: -4; PRMT1 confirm: -4

How did CN(CC=CCN(C)P(=S)(N1CC1)N1CC1)P(=S)(N1CC1)N1CC1 do in these assays?
Rtt109 HAT inh: 1; rCAG RNA binder: 2; PRMT1 FP inh: 52*; ABHD5-PLIN5 inh: -5; PRMT1 confirm: -6

What do the screens show for `CC[n+]1c(-c2ccccc2)c2cc(N)ccc2c2ccc(N)cc21`?
Rtt109 HAT inh: 3; rCAG RNA binder: 25; PRMT1 FP inh: 37*; ABHD5-PLIN5 inh: -23; PRMT1 confirm: 11
